# Among all 290,000 compounds or so, about 3,000 (1%) were called active. Rule as the data show it: active = inhibition mostly above about 36% (no sharp cut-off); inactive = mostly below about 34%. This excerpt belongs to a sample that is enriched for actives.
# Experiment: NOD1 signaling inhibitors, primary screen, cell-based, luminescence, uHTS (AID 1578);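 also: HEK-293T reporter cells stimulated with the NOD1 agonist gamma-tri-DAP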
# Details: NOD1-driven NF-kB luciferase reporter cells, at 4 µM, hits give high values
row,SMILES,inhibition
1,COc1ccccc1C(=O)Nc1ccccc1C(=O)NCc1ccco1,25.7% (inactive)
2,O=C1COc2ccc(C(=O)COC(=O)CCc3ccc(S(=O)(=O)N4CCOCC4)cc3)cc2N1,1.2% (inactive)
3,C=CCc1cc(Cl)ccc1OCCOCCNCCOC,-24.9% (inactive)
4,c1ccc(CNc2ncnc3sccc23)cc1,31.8% (inactive)
5,OC(CNc1ncnc2sccc12)c1ccccc1 (stereo unspecified),-2.4% (inactive)
6,O=C(NCc1cccnc1)/C(=C/c1ccc(-c2cccc(C(F)(F)F)c2)o1)NC(=O)c1ccccc1,11.9% (inactive)
7,CCOC(=O)C(=CNc1cc(C(F)(F)F)ccc1N1CCOCC1)C(=O)OCC,4% (inactive)
8,COc1ccc(C)cc1-n1nc2ccccc2n1,-40% (inactive)
9,N#Cc1c(NC(=O)c2ccccc2Cl)n(Cc2ccccc2)c2nc3ccccc3nc12,83.5% (active)
10,O=C(/C=C/c1cccc(OCc2ccccc2)c1)c1cccnc1,36.4% (inactive)
11,CCC(CC)=N/N=C/c1c(O)n(CC)c2cc(C3=NNC(=O)CC3)ccc12,60.5% (active)
12,O=C(NCc1ccccc1)C1CCC1,-29% (inactive)
13,CC1CCN(C(=O)c2ccccc2NC(=O)c2cccc(S(=O)(=O)N(C)C)c2)CC1,-46.2% (inactive)
14,O=C(NCc1ccco1)c1ccc(Cl)c(S(=O)(=O)Nc2ccccc2)c1,-15% (inactive)
15,Cc1sc2ncnc(N3CCN(Cc4ccccc4)CC3)c2c1-c1ccccc1,43.2% (inactive)
16,O=C1C(C=Nc2ccccc2O)=C(O)c2ccccc21,-64.5% (inactive)
17,CC(=O)Nc1ccc(C(=O)N/C(=C/c2ccccc2)C(=O)Nc2cccc(C(=O)O)c2)cc1,-27.4% (inactive)
18,CC1CCN(S(=O)(=O)c2nnc(NC(=O)c3cccc([N+](=O)[O-])c3)s2)CC1,30.9% (inactive)
19,Cc1c(NC(=O)c2ccccc2)c(=O)n(-c2ccccc2)n1C,-17.8% (inactive)
20,O=c1cc(C(F)(F)F)oc2c1ccc1ccccc12,-3.4% (inactive)
21,Cc1ccc(Oc2ccc(C(=O)NCc3ccncc3)cc2)cc1,38.4% (active)
22,Cc1ccc(-c2noc(CCC(=O)NCc3ccco3)n2)cc1,-0.8% (inactive)
23,S=c1[nH]cnc2scc(-c3ccccc3)c12,-0.1% (inactive)
24,CC(C)(C)c1ccc(-c2noc(-c3ccno3)n2)cc1,-6.3% (inactive)
25,O=C(Nc1sc2c(c1C(=O)O)CCC2)c1ccccc1Cl,17.5% (inactive)
26,Cc1ccc2sc(NC(=O)CSc3nc(C)cc(C)c3C#N)nc2c1,-16.6% (inactive)

# From PubChem BioAssay AID1578 (Sanford-Burnham Center for Chemical Genomics, 2009)
